PubChem BioAssay AID488802 (Broad Institute, 2010)
Potency and affinity values are given separately. Values without a mark were called inactive. No rule for the calls is given here.

assay: single-agent growth inhibition of C. albicans, dose response, counter-screen for antifungal drug resistance project, C. albicans CaCi-2, dry powder (AID 488802); conditions: C. albicans CaCi-2 (fluconazole-resistant clinical isolate) growth, no fluconazole, Alamar Blue, 48 h; series mostly up to 26 µM; activity change, negative = inhibition: at the top concentration

Point of comparison: `O=C(c1ccccc1)N1CCN(c2ccnc3cc(Cl)ccc23)CC1`, “activity change, negative = inhibition” value -30.1%. Against it:
- CCOC(=O)c1nn(Cc2ccc(Cl)cc2)c2ccccc12 — higher, -15.9%
- COC(=O)Cn1nc(-c2ccccc2)c2cc(Cl)ccc21 — higher, 4.23%
- CC1CCN(C(=O)Cn2c3ccc(F)cc3c3nc4n(c(=O)c32)CCCS4)CC1 — higher, 0.966%
- O=C(Cn1nc(-c2ccccc2)c2ccccc21)N1CCc2ccccc2C1 — higher, -15.2%
- CCCNC(=O)Cn1nc(-c2ccccc2)c2ccccc21 — higher, 7.83%
- O=C(c1ccc(Cl)cc1)N1CCN(c2ccc(Cl)cc2)CC1 — higher, -1.08%
- COc1ccc2c(c1)c1nc3n(c(=O)c1n2CC(=O)N1CCC(Cc2ccccc2)CC1)CCS3 — higher, 7.8%
- O=C(c1ccc(Cl)cc1)N1CCN(c2ccccn2)CC1 — lower, -37.2%
- O=C(Cn1c2ccccc2c2nc3n(c(=O)c21)CCS3)NCCc1ccc(Cl)cc1 — higher, 19.3%
- CCOC(=O)c1c2ccccc2nn1Cc1ccc(Cl)cc1 — higher, -15.6%
- CNC(=O)Cn1nc(-c2ccccc2)c2ccccc21 — higher, -11.6%
- O=C(Cn1nc(C(=O)N2CCCCC2)c2ccccc21)N1CCOCC1 — higher, 28.7%
- c1ccc(-c2n[nH]c3ccccc23)cc1 — higher, 18.7%
- O=C(Cn1nc(-c2ccccc2)c2ccccc21)NCc1ccc(Cl)cc1 — higher, -10.8%
- COC(=O)Cn1nc(-c2ccc(C)cc2)c2ccccc21 — lower, -30.7%
- O=C(C1CC1)N1CCN(c2ccnc3cc(Cl)ccc23)CC1 — higher, -23.3%
- O=S(=O)(c1ccc(Cl)cc1)N1CCN(c2ccnc3cc(Cl)ccc23)CC1 — lower, -32.2%
- O=C(Nc1ccc(C(F)(F)F)cc1)N1CCN(c2ccnc3cc(Cl)ccc23)CC1 — lower, -34.5%
- O=C(c1csc2ccccc12)N1CCN(c2ccnc3cc(Cl)ccc23)CC1 — higher, 3.03%
- O=C(O)c1c2ccccc2nn1Cc1ccc(Cl)cc1 — higher, -17.9%
- CCCCNC(=O)N1CCN(c2ccnc3cc(Cl)ccc23)CC1 — higher, -7.56%
- COc1ccc(OC)c2c(C)cc(N3CCN(C(=O)c4ccc(Cl)cc4)CC3)nc12 — higher, -9.23%
- O=C(Cn1c2ccccc2c2nc3n(c(=O)c21)CCCS3)c1ccc(F)cc1 — higher, 6.11%
- O=C(Cn1c2ccccc2c2nc3n(c(=O)c21)CCS3)N1CCCC1 — higher, 9.78%
- COC(=O)Cn1nc(-c2ccccc2)c2ccccc21 — lower, -40.4%
- O=c1c2[nH]c3ccccc3c2nc2n1CCS2 — lower, -34.9%
- COC(=O)Cn1nc(C)c2ccccc21 — higher, 11%
- CCN(CC)C(=O)Cn1c2ccccc2c2nc3n(c(=O)c21)CCS3 — higher, 5.76%
- O=C(O)c1nn(Cc2ccc(Cl)cc2)c2ccccc12 — higher, -23.6%
- COC(=O)Cn1nc(-c2ccc(Cl)cc2)c2ccccc21 — higher, -11.2%
- O=C(c1ccc(Cl)cc1)N1CCN(c2cc(C(F)(F)F)nc3ccccc23)CC1 — higher, -13.8%
- O=C(Cn1nc(-c2ccccc2)c2cc(Cl)ccc21)N1CCOCC1 — higher, 14.3%

Compound `COc1ccc2c(c1)c1nc3n(c(=O)c1n2CC(=O)N1CCC(C)CC1)CCS3` has an activity change, negative = inhibition of 13.5% [at 2.6 µM].

With `O=C(c1cccs1)N1CCN(c2ccnc3cc(Cl)ccc23)CC1` the “activity change, negative = inhibition” value was -9.52% [at 12 µM].
